NALP1 inh: NALP1 inhibition. S. cerevisiae NALP1/ASC/caspase-1 growth, X-gal OD620, 72 h. actives 0.61% (n = 280,000). inhibition, % at 10 µM; in the data active means inhibition mostly above about 24%, no sharp cut-off; inactive means mostly below about 32%
NLRP3 yeast inh: blocks the NALP3 inflammasome reconstituted in yeast | actives 0.39% (n = 330,000) | Yeast reconstituted NLRP3/ASC/caspase-1, beta-gal luminescence, 24 h | AID 2825 | inhibition, % at 10 µM;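 active means inhibition of 50% or more; inactive means inhibition below 50%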;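 further: plate controls were induced DMSO wells for no effect and uninduced yeast grown without galactose for full effect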
tim10-1 inh: inhibits growth of tim10-1 mutant yeast; S. cerevisiae tim10-1 ts strain growth, BacTiter-Glo, 24 h; inhibition, % at 20 µM; actives 2.2% (n = 330,000);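 active means inhibition of at least 40%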;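 further: mutant grown at 25 °C; 0% = DMSO wells with yeast and 100% = wells holding no yeast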
tim23-1 inh: inhibits growth of tim23-1 mutant yeast | actives 1.3% (n = 330,000) | inhibition, % at 20 µM | S. cerevisiae tim23-1 growth, BacTiter-Glo luminescence, 24 h | AID 463212;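 active means growth inhibition of the mutant yeast at or above 50%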;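 further: temperature-sensitive mutant grown at 25 °C; plate controls were DMSO-treated mutant yeast for no effect and medium wells lacking yeast for full effect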
TIM10 inh: TIM10 yeast growth inhibition; actives 1.4% (n = 330,000); inhibition, % at 10 µM; S. cerevisiae TIM10 strain growth, BacTiter-Glo luminescence, 24 h;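 active means inhibition of 40% or more at the single tested concentration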;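 further: wild-type TIM10 isogenic control strain grown at permissive 25 °C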
tim23-1 confirm: confirmation of tim23-1 mutant yeast growth inhibitors. shares compounds with tim23-1 inh. actives 83% (n = 4,400). inhibition, % at 20 µM. S. cerevisiae tim23-1 growth, BacTiter-Glo luminescence, 24 h;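 active means inhibition above about 39% in either of two replicate wells at 20 µM, limit read from the data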;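 further: temperature-sensitive tim23-1 mutant grown at 25 °C; 0% = DMSO wells with yeast and 100% = medium wells without yeast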
An asterisk follows results filed as active; x = not tested or not shown. Hits are enriched below; roughly 4% of the tested compounds scored in any of these assays.

SMILES	NALP1 inh	NLRP3 yeast inh	tim10-1 inh	tim23-1 inh	TIM10 inh	tim23-1 confirm
COc1ccc(CNC(=O)C(C)N2C(=O)COc3ccc(C)cc32)c(OC)c1 (centres undefined)	x	-7	19	18	-1	x
Cc1nn(-c2ccccc2)c(Cl)c1/C=C1\C(=O)N(C)C(=S)N1C	23	13	21	5	-6	x
COc1ccc(CCN(C)C(=S)Nc2ccc(SC(F)F)cc2)cc1OC	11	10	7	12	10	x
Cc1ccc(S(=O)(=O)NC(=O)COc2ccc([N+](=O)[O-])cc2)cc1	-4	-6	0	14	7	x
Cc1cccc(OCc2nnc(SCC(=O)N3CC(=O)Nc4ccccc43)o2)c1	14	9	8	-1	5	x
COc1ccccc1NC(=O)c1nc(S(=O)(=O)Cc2ccccc2)ncc1Cl	16	14	28	53*	36	48*
Cc1[nH][nH]c(=O)c1C(c1ccc(-c2ccc(Cl)c(Cl)c2)o1)c1c(C)[nH][nH]c1=O	94	11	35	75*	-4	46*
O=C1C=C(c2ccc3cc[nH]c3c2)C[C@@H](c2ccc3c(c2)OCO3)C1	x	23	21	55*	23	47*
COc1ccc(-c2nc(N)nc(C)c2Oc2ccccc2Br)c(O)c1	-7	12	33	50*	1	47*
c1ccc(CN2CCN(C(c3ccccc3)c3ccccc3)CC2)cc1	-28	-45	33	9	22	x
CSc1cccc(CN2CCC(n3nccc3NC(=O)C3CC3)CC2)c1	-4	6	-11	50*	-8	15
COc1ccc(C(=O)Nc2ccc(Nc3ccccc3)cc2)cc1[N+](=O)[O-]	-12	30	21	52*	0	38
O=C1C(=O)N(C/C=C/c2ccccc2)c2ccccc21	11	19	23	76*	15	-19
COC(=O)c1cn(CCC#N)nc1-c1ccc2ccccc2c1	13	22	4	27	5	x
CC(=O)N(Cc1nc2sc(C)c(C)c2c(=O)[nH]1)C1CCCC1	-1	-2	9	5	-14	x
O=C(CN1C(=O)NC2(CCCC2)C1=O)NNC(=O)c1ccc(Br)cc1	x	8	-26	-10	-2	x
COc1ccc(C(=O)Nc2ccc(OCc3ccccc3)cc2)cc1[N+](=O)[O-]	14	12	4	2	1	x
COc1ccc(N(C)C(=O)C2CCCN2S(=O)(=O)c2cccc3nsnc23)c(OC)c1 (centres undefined)	10	10	1	9	17	x
Cc1cc(C)nc(N(C#N)Cc2ccccc2)n1	28	-5	9	-7	-23	x
Cc1c(C(=O)OCC(=O)N(C)Cc2ccccc2)oc2ccccc12	x	28	33	46	0	x
COCCNC(=O)c1cc2c3ccccc3n(C)c2s1	-16	-7	10	8	-14	x
Cc1cccc(N2CCc3c2nc2ccc(Br)cc2c3N)c1	10	37	32	76*	28	63*
O=C(NCc1ccccc1)C(c1c(F)cccc1Cl)N(C(=O)c1csnn1)C1CC1 (centres undefined)	16	20	12	11	-19	x
O=C1NC(=O)c2cc([N+](=O)[O-])cc3cccc1c23	-2	8	3	62*	-17	49*
Cc1ccc(S(=O)(=O)N2CCCN(S(=O)(=O)c3ccccc3Br)CC2)cc1	x	x	22	52*	2	24
SMILES	NALP1 inh	NLRP3 yeast inh	tim10-1 inh	tim23-1 inh	TIM10 inh	tim23-1 confirm
Cc1ccc(Nc2nc(-c3sc(N)nc3C)cs2)cc1	-7	20	33	65*	33	63*
COCCCNC(=O)CCCn1c(=O)c2ccccc2n(Cc2cccc([N+](=O)[O-])c2)c1=O	9	0	14	0	1	x
COc1cc(NC(=O)c2cc3sccc3n2C)cc(OC)c1	9	29	32	53*	31	43*
COc1cccc(Nc2nc(-c3ccc(O)cc3)cs2)c1	5	13	20	54*	16	53*
Cc1nn(C)cc1S(=O)(=O)NC1CCCC1	1	24	-6	5	-5	x
CCn1c(-c2ccccc2)c[nH]c1=S	-6	16	1	-10	-1	x
Cc1ccc(CC(=O)NCCS(=O)c2ccc(C)cc2)cc1 (centres undefined)	17	5	4	-8	16	x
Clc1nssc1=Nc1nncs1	x	7	32	52*	8	76*
Cc1ccc(Nc2cc(C)c3ccc(O)cc3n2)cc1C	x	27	-16	82*	11	36*
CN(C)C(=O)C1C2NC(=S)N(c3cccc(Cl)c3)C1(C)Oc1ccc(Cl)cc12 (centres undefined)	5	12	9	16	-11	x
O=C(Nc1ccc(Br)c(Cl)c1)c1ccco1	-2	12	28	62*	36	72*
O=C(N/N=C/c1ccc2cccnc2c1)c1ccco1	10	26	19	59*	27	64*
COc1ccc(N2CCN(c3ccc(S(=O)(=O)N(C(C)C)C(C)C)cn3)CC2)cc1	-3	4	-12	7	5	x
Cc1cccc(/C=N/NC(=O)c2c(-c3ccccc3)noc2C)c1O	5	13	24	53*	33	51*
Cc1ccc(C2=NCCn3c2c2ccccc2[n+]3[O-])cc1	x	10	15	7	16	x
CC(=O)Nc1ncnc2c1c(-c1ccc(Cl)cc1)nn2C(C)(C)C	42*	49	-2	52*	17	48*
C(=N\N1CCN(C2c3ccccc3-c3ccccc32)CC1)/c1ccccn1	-23	18	24	54*	36	32
COc1ccc(NS(=O)(=O)c2cccc(C(=O)NCCCn3ccnc3)c2)cc1	x	4	-13	-4	-5	x
Cc1ccc(N=Cc2cc(Cl)cc(Cl)c2O)nc1	37	5	8	66*	10	76*
CCCCC(=O)Nc1ccc(NC(=O)c2cccs2)cn1	x	20	-16	51*	-11	43*
Cc1ccc(S(=O)(=O)CCC(=O)Nc2ccccc2Br)cc1	11	24	13	23	0	x
CCN1C(=O)/C(=C/c2nc3ccccc3c(=O)n2-c2ccc(C)cc2)c2ccccc21	22	16	40	52*	10	41*
CC(C(=O)OCC(=O)Nc1ccc(S(=O)(=O)N2CCCCC2)cc1)N1C(=O)c2ccccc2C1=O (centres undefined)	4	22	22	6	12	x
O=C(Nc1cc(-c2ccccc2)[nH]n1)c1ccccc1F	x	46	-15	51*	13	41*
O=S(=O)(c1cccc(C(F)(F)F)c1)N1CCN(C(=S)NCc2ccco2)CC1	30	10	15	22	-1	x
COc1cc2c(cc1OC)CN(C(=O)C1CCN(S(=O)(=O)c3ccccc3F)CC1)CC2	3	4	12	0	0	x

Screens deposited in PubChem BioAssay by Sanford-Burnham Center for Chemical Genomics.
